# Columns and labels:
# Conditions in all cases: concentration: 1 μM, replicates: in singlicate; n = 1
# GRK2 = test system: T1, GRK2
# T1 construct: gene ADRBK1
# GRK3 = test system: T2, GRK3
# T2 construct: gene ADRBK2
# GRK4 = test system: GRK4
# GRK7 = test system: GRK7
# GSK3A = test system: GSK3A
# GSK3B = test system: GSK3B
# HASPIN = test system: T3, HASPIN
# T3 construct: gene GSG2
# HCK = test system: HCK
# HIPK1 = test system: HIPK1
# HIPK2 = test system: HIPK2
# 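Note: KINOMEscan kinase panel screen.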
SMILES,%Inh (GRK2) [%],%Inh (GRK3) [%],%Inh (GRK4) [%],%Inh (GRK7) [%],%Inh (GSK3A) [%],%Inh (GSK3B) [%],%Inh (HASPIN) [%],%Inh (HCK) [%],%Inh (HIPK1) [%],%Inh (HIPK2) [%]
COc1cc2ncn(-c3cc(OCCCc4ccccc4)c(C(N)=O)s3)c2cc1OC [GSK205189],0,0,13,0,10,0,0,4,9,0
Cc1c(Cn2c(C)nn3c(=O)cc(N4CCO[C@H](C)C4)nc23)cccc1C(F)(F)F [GSK2373690],0,18,3,0,13,6,0,0,13,0
COc1ccc(-c2coc3ccc(-c4nnc(SCc5cccc(C#N)c5)o4)cc23)cc1,0,0,0,27,96.1,45,0,20,32,24
COc1cc2ncn(-c3cc(OCc4ccncc4Br)c(C(N)=O)s3)c2cc1OC [GW854278],5,0,35,4,7,0,5,3,0,4
Nc1nc(N)c2nc(-c3ccccc3)[nH]c2n1 [SKF-12778],13,9,18,4,0,0,0,3,5,11
COc1ccc(-n2cnc3c(N)ncnc32)cc1 [SKF-97236],12,0,22,3,6,15,0,0,24,5
COc1ccc(-c2cc3c(C)nc(N)nc3n([C@H]3CC[C@H](OCCO)CC3)c2=O)cn1,17,0,1,1,0,1,33,13,17,0
FC(F)(F)c1ccc(-c2ncn(CCCN3CCOCC3)c2-c2ccncc2)cc1 [SB-217780],5,0,26,0,0,25,11,8,18,52
